Among all 2,400 compounds or so, about 40 (2%) were called active. Not shown: some 1% with an inconclusive outcome. The sample holds actives, similar compounds and a random draw of the others, so the mix is not that of the screen.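 Rule for the calls: active = inhibition at or above 60%; inconclusive = inhibition from 0% up to below 60%; inactive = no inhibition observed.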
Test: qHTS Assay for Small Molecule Inhibitors of Mitochondrial Division or Activators of Mitochondrial Fusion: Hit Validation in Malachite Green Assay;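 for inhibition: plate controls were DMSO wells with GTPase for no effect and protein-free buffer wells for full effect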
Details: purified GTPase, malachite green phosphate release, A650; hits give high values
Method in brief: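 Compound preincubated 10 min with protein (final 0.6 uM) in Hepes/Pipes pH 7.0 buffer containing 5 mM MgCl2 and 150 mM NaCl; GTP added to 100 uM final and hydrolysed 90 min at 30 C. EDTA-quenched Pi measured with malachite green against phosphate standards.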

Compound | inhibition
COc1ccc(S(=O)(=O)N(C(=O)c2ccncc2)c2ccc3oc4c(c3c2)CCCC4)cc1 | inactive
CCCCNC(=O)N1CCN(C(c2ccccc2)c2ccccc2)CC1 | inactive
Nc1c(-c2ccccc2)c(CSc2nc3ccccc3[nH]2)nn1-c1ccc(Cl)cc1 | inactive
C/C(N)=C(/C#N)C(=O)COC(=O)C(c1ccccc1)c1ccccc1 | inactive
Cc1cc(C)nc(NC(=O)/C=C/c2ccccc2Cl)c1 | inactive
CC(C)(C)c1ccc(/C=C/C(=O)Nc2ncccn2)cc1 | inactive
CC(/C=N/NC(=O)CSc1nnc(SCc2ccccc2)s1)=C\c1ccco1 | inactive
O=C(COc1ccc(F)cc1Br)Nc1ccccc1N1CCOCC1 | inactive
COC(=O)c1c(NC(=O)c2ccc(C)o2)sc2c1CCCCC2 | inactive
N#Cc1ccc(-c2ccccc2)nc1SCC(=O)c1cc2ccccc2oc1=O | inactive
CCCc1nnc(NC(=O)CCC(=O)O)s1 | inactive
COc1ccc(-c2cc(C(=O)OC(C)C(=O)Nc3c(C)n(C)n(-c4ccccc4)c3=O)c3ccccc3n2)cc1 (stereo not drawn) | inactive
Cc1c(/C=N\NC(=O)C2COc3ccc(C(C)(C)C)cc3O2)c2ccccc2n1C (stereo not drawn) | inactive
COc1ccccc1NC(=O)N(Cc1ccccc1)c1ccccn1 | inactive
O=C(Nc1cccc(Br)c1)c1ccccc1-c1ccccc1 | inactive
CCC(C)N1C(=O)S/C(=C/c2ccc(N3CCOCC3)cc2C)C1=O (stereo not drawn) | inactive
CC(Oc1cccc(Cl)c1)C(=O)Nc1cc(Cl)ccc1N1CCOCC1 (stereo not drawn) | inactive

Compound | inhibition
CCOc1ccc(CN(C(=O)c2cc3ccccc3oc2=O)C2CC2)cc1 | inactive
Clc1ccc(C[n+]2csc3ccccc32)cc1 | 71.7% (active)
COc1cc(/C=C2\SC(N3CCCCC3)=NC2=O)cc(OC)c1OC | inactive
COc1ccc(C(=O)CSc2ccc(-c3ccc(C)cc3)nn2)cc1 | inactive
Cc1ccc(N=C2NC(=O)/C(=C\c3ccsc3)S2)c(C)c1 | inactive
O=C1C=C(/C=C/C2C=CC=CC2)C[C@@H](c2ccc(Cl)cc2)C1 (stereo partly drawn) | inactive
CCCCC(c1nnnn1CC1CCCO1)N1CCN(c2nc3ccccc3s2)CC1 (stereo not drawn) | inactive
CC(CNc1nc2ccccc2n2cnnc12)c1ccccc1 (stereo not drawn) | inactive
CC(C)c1nc2sc3c(=O)[nH]c(=S)[nH]c3c2c2c1CCC2 | 104% (active)
CC(Oc1cccc(Cl)c1)C(=O)Nc1nc(-c2ccccn2)cs1 (stereo not drawn) | 68.3% (active)
O=C1N=C(N2CCN(c3ccccc3)CC2)S/C1=C/c1cccs1 | inactive
C=CCc1c(C)nc(-c2ccccc2)nc1Nc1ccc(O)cc1 | inactive
O=C(c1cn(-c2ccccc2)nc1-c1cccs1)N1CCN(c2ccccn2)CC1 | inactive
Oc1c(Cl)cc(Cl)c2cccnc12 | 86% (active)
O=c1oc2cc(O)c(Cl)cc2c2ccccc12 | inactive
COc1ccccc1/C=C/C(=O)c1ccc(NC(C)=O)cc1 | inactive

— PubChem BioAssay AID602289 (National Center for Advancing Translational Sciences (NCATS), 2012)
